Measurements from PubChem BioAssay (EPA / NIEHS).
Records with an inconclusive call do not appear. Activity calls are given as the source filed them. How the source made its calls, unless noted: active means hit-call score of the fitted dose curve at least 0.9, where 1 is the maximum; inconclusive means response in the unintended direction; inactive means score below 0.9.

Assays:
[1] = Tanguay_ZF_120hpf_TRUN_legacy: (Legacy) Oregon State University Tanguay Lab 120 Hour Post-fertilization zebrafish Assay for Truncated Body (AID 2283655)
Method in brief: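 Single dechorionated zebrafish embryos received test chemical from 6 hpf in 0.64% DMSO, kept at 28C. At 120 hpf, brightfield inspection noted any truncated body.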

[2] = Tanguay_ZF_120hpf_NC_legacy: (Legacy) Oregon State University Tanguay Lab 120 Hour Post-fertilization zebrafish Assay for Notochord and Tail Malformation (AID 2283656)
Method in brief: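 Binary notochord-distortion calls, made by brightfield inspection, form the read-out; activity is fitted in the positive direction against DMSO. Exposure ran statically from 6 to 120 hpf at 28C with 0.64% DMSO.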

[3] = read-out: ABC Transporter (ABCB1), ABCB1 (gene 5243); test: CLD_ABCB1_6hr: CellzDirect (CLD) Gene Expression Assay for ABC Transporter (ABCB1) at 6 hours (AID 2283659);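 further: hits raise ABCB1 transcript above the DMSO vehicle baseline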
Method in brief: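 ABCB1 transcript measured by quantitative nuclease protection assay, chemiluminescent read-out, 6 h after dosing human hepatocyte cultures (0.2% DMSO vehicle, daily redosing). Activity fitted as increase over DMSO baseline; cytotoxicity flagged by phase-contrast morphology.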

[4] = read-out: Broad substrate specificity ATP-binding cassette transporter ABCG2 (Homo sapiens) (UniProt Q9UNQ0); test: CLD_ABCG2_6hr: CellzDirect (CLD) Gene Expression Assay for ABC Transporter (ABCG2) at 6 hours (AID 2283660)
Method in brief: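 ABCG2 mRNA induction measured by qNPA chemiluminescence in human primary hepatocyte cultures, 6 h post-dose. Chemicals tested at several concentrations against a 0.2% DMSO vehicle; positive-direction fit relative to DMSO.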

[5] = read-out: xenobiotic metabolism (CYP1A2), CYP1A2 (gene 1544); test: CLD_CYP1A2_6hr: CellzDirect (CLD) Gene Expression Assay for xenobiotic metabolism (CYP1A2) at 6 hours (AID 2283663);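 on AC50: potency is for induction meaning a rise in mRNA above DMSO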
Method in brief: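 mRNA levels quantified by quantitative nuclease protection assay with chemiluminescence, 6 h after dosing human primary hepatocyte cultures (two donors) across several concentrations, vehicle 0.2% DMSO. Induction fitted upward versus DMSO; phase-contrast cytotoxicity annotated.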

[6] = Tanguay_ZF_120hpf_TR_legacy: (Legacy) Oregon State University Tanguay Lab 120 Hour Post-fertilization zebrafish Assay for Touch Response (AID 2283667)
Method in brief: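 Readout is presence or absence of touch response in 120 hpf zebrafish larvae, assessed by brightfield observation after continuous static exposure at 28C. Final vehicle was 0.64% (vol/vol) DMSO.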

[7] = read-out: glucuronosyltransferase (UGT1A1), UGT1A1 (gene 54658); test: CLD_UGT1A1_6hr: CellzDirect (CLD) Gene Expression Assay for glucuronosyltransferase (UGT1A1) at 6 hours (AID 2283672)
Method in brief: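 UGT1A1 mRNA induction, read by quantitative nuclease protection assay, 6 h after dosing primary human hepatocytes (two donors, 0.2% DMSO vehicle). Gain of signal fitted relative to vehicle.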

[8] = read-out: Cytochrome P450 2B6 (Homo sapiens) (UniProt P20813); test: CLD_CYP2B6_6hr: CellzDirect (CLD) Gene Expression Assay for xenobiotic metabolism (CYP2B6) at 6 hours (AID 2283677);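 further: actives raise CYP2B6 transcript above DMSO baseline so AC50 marks an inducer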
Method in brief: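 CYP2B6 transcript levels, read by chemiluminescent qNPA, were fitted for increase versus DMSO baseline; cultured human liver hepatocytes from two donor preparations were harvested 6 h after exposure to test chemicals at multiple concentrations.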

[9] = read-out: Cytochrome P450 2C19 (Homo sapiens) (UniProt P33261); test: CLD_CYP2C19_6hr: CellzDirect (CLD) Gene Expression Assay for xenobiotic metabolism (CYP2C19) at 6 hours (AID 2283678)
Method in brief: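 CYP2C19 transcript induction was quantified by quantitative nuclease protection assay with chemiluminescent read-out, 6 h after dosing. Cells were primary human hepatocytes from two donor preparations, given fresh dosing solutions daily in 0.2% DMSO vehicle. Activity was relative to DMSO.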

[10] = read-out: xenobiotic metabolism (CYP1A1), CYP1A1 (gene 1543); test: CLD_CYP1A1_6hr: CellzDirect (CLD) Gene Expression Assay for xenobiotic metabolism (CYP1A1) at 6 hours (AID 2283661)
Method in brief: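 Read-out 6 h post-dose: qNPA chemiluminescent quantitation of transcript induction against 0.2% DMSO. Cells were cultured primary human hepatocytes from two separate donor preparations; phase-contrast morphology annotated apparent cytotoxicity.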

[11] = read-out: xenobiotic metabolism (CYP2C9), CYP2C9 (gene 1559); test: CLD_CYP2C9_6hr: CellzDirect (CLD) Gene Expression Assay for xenobiotic metabolism (CYP2C9) at 6 hours (AID 2283664)
Method in brief: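 Readout is qNPA chemiluminescence of CYP2C9 mRNA, taken 6 h after dosing of cultured human liver primary cells at several concentrations. Activity is the increase over 0.2% DMSO baseline. Morphology-based cytotoxicity flagged yes/no.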

[12] = CLD_ACTIN_24hr: CellzDirect (CLD) Gene Expression Assay for Baseline Control (Actin) at 24 hours (AID 2283670)
Method in brief: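 This 24 h qNPA (S1 nuclease protection, chemiluminescence) actin transcript readout in cultured human liver primary cells serves as baseline control. Signal is fitted upward relative to 0.2% DMSO; chemicals tested at multiple concentrations across two donor preparations.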

[13] = read-out: ABC Transporter (ABCB11), ABCB11 (gene 8647); test: CLD_ABCB11_24hr: CellzDirect (CLD) Gene Expression Assay for ABC Transporter (ABCB11) at 24 hours (AID 2283674; active means hit-call score of the fitted dose curve at least 0.9, where 1 is the maximum; inactive means score below 0.9)
Method in brief: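 ABCB11 transcript was quantified by qNPA chemiluminescence in cultured human liver hepatocytes 24 hours after dosing. Fresh dosing solutions were applied on consecutive days, against a 0.2% DMSO vehicle. Cytotoxicity was noted by phase-contrast morphology.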

[14] = read-out: matrix metalloproteinase-1 (MMP1), MMP1 (gene 4312); test: LTEA_HepaRG_MMP1: Life Technologies and Expression Analysis (LTEA) Assay for matrix metalloproteinase-1 (MMP1) using HepaRG (AID 2283658; active means hit-call score of the fitted dose curve at least 0.9, where 1 is the maximum; inactive means score below 0.9); details: mRNA level, 48 h; actives raise or lower the signal
Method in brief: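 In this screen, human liver HepaRG cultures receive each chemical in duplicate for 48 h (top 100 uM, 0.5% DMSO). MMP1 expression is then quantified by TaqMan qRT-PCR with ACTB/GAPDH/POLR2A normalization.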

[15] = system: Thyroperoxidase (TPO), gene 54314; test: CCTE_Simmons_AUR_rTPO: CCTE's Amplex UltraRed Assay for Thyroperoxidase (TPO) Inhibition, Simmons Lab (AID 2283662);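 further: potency for loss of signal meaning inhibition of peroxidase activity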
Method in brief: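 Cell-free peroxidase activity assay using rat thyroid gland microsomes with excess H2O2 (300 uM) and 25 uM Amplex UltraRed. Compounds tested from 5 nM to 87.5 uM; fluorescence measured after 30 min at 37C, analysed relative to DMSO baseline.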

[16] = read-out: alkyl and aryl transferase (GSTA2), GSTA2 (gene 2939); test: CLD_GSTA2_6hr: CellzDirect (CLD) Gene Expression Assay for alkyl and aryl transferase (GSTA2) at 6 hours (AID 2283666)
Method in brief: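 GSTA2 transcript induction at 6 h, quantified by nuclease protection (qNPA) with chemiluminescent detection, in human liver primary hepatocytes exposed to several compound concentrations with 0.2% DMSO as baseline; phase-contrast morphology annotated apparent cytotoxicity.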

[17] = read-out: xenobiotic metabolism (CYP1A1), CYP1A1 (gene 1543); test: CLD_CYP1A1_24hr: CellzDirect (CLD) Gene Expression Assay for xenobiotic metabolism (CYP1A1) at 24 hours (AID 2283673);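 further: CYP1A1 mRNA level by quantitative nuclease protection with chemiluminescence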
Method in brief: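 Transcript levels were read at 24 h by qNPA chemiluminescence in human liver primary cells. Cells got daily fresh dosing at multiple concentrations (vehicle 0.2% DMSO). Induction fitted upward against DMSO; phase-contrast cytotoxicity annotated.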

[18] = read-out: sulfotransferase (SULT2A), SULT2A1 (gene 6822); test: CLD_SULT2A_6hr: CellzDirect (CLD) Gene Expression Assay for sulfotransferase (SULT2A) at 6 hours (AID 2283669);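 further: hits raise transcript level above the DMSO vehicle baseline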
Method in brief: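 Measured 6 h after dosing, SULT2A1 mRNA in human hepatocyte lysates was quantified by S1 nuclease protection with chemiluminescent detection. Increases fitted against 0.2% DMSO vehicle baseline; phase-contrast cytotoxicity recorded yes/no.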

[19] = read-out: ABC Transporter (ABCB11), ABCB11 (gene 8647); test: CLD_ABCB11_6hr: CellzDirect (CLD) Gene Expression Assay for ABC Transporter (ABCB11) at 6 hours (AID 2283675);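 further: hits raise ABCB11 mRNA level so AC50 marks induction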
Method in brief: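 Read-out was ABCB11 mRNA gain of signal by quantitative nuclease protection assay, relative to 0.2% DMSO vehicle, 6 h post-dose. Cells were primary human hepatocytes from two donors, treated across multiple concentrations; phase-contrast cytotoxicity noted yes/no.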

Measured: AC50

Broad substrate specificity ATP-binding cassette transporter ABCG2 (Homo sapiens), sequence (Q9UNQ0 whole entry, looked up): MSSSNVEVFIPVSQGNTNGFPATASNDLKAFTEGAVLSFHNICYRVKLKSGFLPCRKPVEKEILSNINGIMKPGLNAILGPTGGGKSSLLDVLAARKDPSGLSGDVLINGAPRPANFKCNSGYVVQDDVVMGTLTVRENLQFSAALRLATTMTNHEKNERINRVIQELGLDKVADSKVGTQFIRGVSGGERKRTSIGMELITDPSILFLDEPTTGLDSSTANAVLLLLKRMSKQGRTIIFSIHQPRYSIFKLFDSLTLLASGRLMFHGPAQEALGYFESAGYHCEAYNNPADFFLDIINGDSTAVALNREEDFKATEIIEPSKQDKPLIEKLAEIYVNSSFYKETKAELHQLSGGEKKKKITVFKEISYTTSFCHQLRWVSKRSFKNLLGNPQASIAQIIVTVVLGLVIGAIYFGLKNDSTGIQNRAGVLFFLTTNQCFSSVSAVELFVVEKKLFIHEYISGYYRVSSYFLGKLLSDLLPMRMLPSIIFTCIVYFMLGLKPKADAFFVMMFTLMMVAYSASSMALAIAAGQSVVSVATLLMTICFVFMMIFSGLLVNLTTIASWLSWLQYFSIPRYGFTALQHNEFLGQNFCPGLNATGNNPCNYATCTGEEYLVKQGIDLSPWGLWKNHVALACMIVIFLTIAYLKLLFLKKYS
Cytochrome P450 2C19 (Homo sapiens), sequence (P33261 whole entry, looked up): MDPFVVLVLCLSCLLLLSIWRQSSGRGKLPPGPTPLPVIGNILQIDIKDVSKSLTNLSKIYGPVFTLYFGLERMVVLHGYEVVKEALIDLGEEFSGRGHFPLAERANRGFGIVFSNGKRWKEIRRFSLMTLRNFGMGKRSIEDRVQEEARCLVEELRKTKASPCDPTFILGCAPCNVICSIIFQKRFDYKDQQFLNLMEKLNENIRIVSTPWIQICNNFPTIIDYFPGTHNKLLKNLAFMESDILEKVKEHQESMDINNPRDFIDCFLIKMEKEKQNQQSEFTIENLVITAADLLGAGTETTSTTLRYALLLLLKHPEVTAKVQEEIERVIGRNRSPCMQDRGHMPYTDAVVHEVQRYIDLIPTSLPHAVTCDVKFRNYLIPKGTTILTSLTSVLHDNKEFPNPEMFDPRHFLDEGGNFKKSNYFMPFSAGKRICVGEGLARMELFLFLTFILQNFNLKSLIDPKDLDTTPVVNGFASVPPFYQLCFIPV

CN(C)C(=O)Nc1cccc(C(F)(F)F)c1
inactive: [1] | [2] | [3] | [4] | [5] | [6] | [7] | [8] | [9]

CON=C(C(=O)OC)c1ccccc1CON=C(C)c1cccc(C(F)(F)F)c1
active: [8] 10.2 µM
inactive: [1] | [2] | [3] | [4] | [10] | [11] | [6] | [12] | [7] | [13] | [9]

CCOP(=S)(Oc1cnc(C(C)(C)C)nc1)OC(C)C (stereo not given)
inactive: [1] | [2] | [14] | [3] | [4] | [5] | [16] | [6] | [7] | [13]
active: [15] 36.2 µM | [17] 7.48 µM | [8] 0.47 µM

CNC(=O)ON=C(C)SC
inactive: [1] | [2] | [3] | [4] | [10] | [5] | [16] | [18] | [12] | [7] | [13] | [8] | [9]

CC(Oc1cccc(Cl)c1)C(=O)O (stereo not given)
inactive: [1] | [2] | [3] | [4] | [5] | [16] | [6] | [12] | [7] | [9]

COP(=O)(OC)OC(Br)C(Cl)(Cl)Br (stereo not given)
inactive: [1] | [2] | [3] | [4] | [5] | [16] | [6] | [12] | [7] | [8] | [9]

CCc1cccc(CC)c1N(COC)C(=O)CCl
inactive: [1] | [2] | [14] | [4] | [11] | [16] | [6] | [7] | [13]
active: [8] 2.58 µM

CCOP(=S)(OCC)Oc1cc(C)nc(C(C)C)n1
inactive: [1] | [2] | [3] | [4] | [16] | [6] | [7] | [19]
active: [15] 14.4 µM | [5] 0.589 µM | [17] 6.62 µM | [8] 1.96 µM
